Screening data (PubChem)
An excerpt weighted towards active compounds, which were near 19% of everything screened.
TDP1 cell noCPT – qHTS for Inhibitors of human tyrosyl-DNA phosphodiesterase 1 (TDP1): qHTS in cells in absence of CPT. AID 686978, 2013. Potency, µM (titrated, usually from 46.2 µM), inactives show at the highest dose activity change, negative = growth inhibition, usual class: inhibitors. DT40 Tdp1-/- hTDP1 cells, no CPT, ATP luminescence, 48 h. actives 15% (n = 420,000); also: potency is read from the fitted curve at half-maximal effect; nearly all actives have a fitted effect of over 55% in size
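DT40 Tdp1-/-;hTDP1 cells, no CPT (DMSO vehicle only), 400 cells/well; compounds pin-transferred; ≥48 hr, 37 °C; CellTiter-Glo 30 min RT dark, luminescence read.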
TDP1 block – TDP1 (human) enzyme inhibition; Q9NUW8; recombinant TDP1, AlphaScreen DNA substrate cleavage; Potency, µM (top dose mostly 130 µM), for the others: top-dose activity change, negative = inhibition, most hits filed as inhibitors; actives 0.28% (n = 350,000); AID 485290; also: potency is read from the fitted curve at half-maximal effect; nearly all actives have a fitted effect of over 40% in size
Target sequence (Q9NUW8 whole entry, looked up): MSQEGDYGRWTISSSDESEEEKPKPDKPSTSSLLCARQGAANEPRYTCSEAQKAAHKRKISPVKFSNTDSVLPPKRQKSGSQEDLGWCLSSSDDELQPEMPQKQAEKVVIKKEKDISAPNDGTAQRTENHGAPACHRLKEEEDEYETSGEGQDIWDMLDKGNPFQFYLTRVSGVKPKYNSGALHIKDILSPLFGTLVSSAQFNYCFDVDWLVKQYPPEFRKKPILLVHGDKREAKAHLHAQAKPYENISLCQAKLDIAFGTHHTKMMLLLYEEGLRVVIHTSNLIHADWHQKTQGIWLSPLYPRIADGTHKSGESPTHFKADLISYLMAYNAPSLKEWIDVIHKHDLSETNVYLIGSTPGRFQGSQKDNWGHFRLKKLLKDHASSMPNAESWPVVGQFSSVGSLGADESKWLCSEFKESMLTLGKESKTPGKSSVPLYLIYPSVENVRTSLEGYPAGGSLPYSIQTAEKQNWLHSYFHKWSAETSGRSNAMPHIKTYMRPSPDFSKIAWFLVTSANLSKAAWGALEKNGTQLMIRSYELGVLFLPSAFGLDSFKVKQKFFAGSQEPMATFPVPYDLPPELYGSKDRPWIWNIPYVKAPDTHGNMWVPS
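E. coli-derived human Tdp1, 1 nM final. Cpd preinc 15 min RT; substrate 15 nM final, 5 min RT; AS bead mix 10 ug/ml final, 10 min RT. Signal loss = tyrosine-FITC cleavage. No-enzyme wells = max signal.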
ELG1 repair inh – blocks ELG1-dependent DNA repair in HEK293T cells; HEK293T ELG1-luciferase reporter, luminescence, 16 h; DNA damage induced by 5-fluorouridine; AID 504467; actives 2.3% (n = 330,000); Potency, µM (highest dose often 46.1 µM), for the others: at the top dose activity change, negative = inhibition, actives largely listed as inhibitors; also: potency is read from the fitted curve at half-maximal effect; nearly all actives have a fitted effect of over 55% in size
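Overnight (16 hr) co-exposure of 2,000 cells/well to 5-fluorouridine and compound at 37 °C preceded detection. Luciferase was quantified via ONE-Glo luminescence; loss of signal denotes inhibition.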
DT40 TDP1 CPT – growth inhibition of DT40 Tdp1-/-;hTDP1 cells with camptothecin (screen for TDP1 inhibitors); actives 12% (n = 420,000); chicken DT40 Tdp1-/-;hTDP1 cells + 20 nM CPT, ATP luminescence, 48 h; Potency, µM (titrated, usually from 46.2 µM), for inactives: at the highest dose activity change, negative = growth inhibition, usual class: inhibitors; also: potency is read from the fitted curve at half-maximal effect; nearly all actives have a fitted effect of over 55% in size
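Chicken DT40 Tdp1-/- cells complemented with human TDP1, 400 cells/well, exposed to compounds plus 20 nM camptothecin for at least 48 h at 37 C; viability read as ATP content by CellTiter-Glo luminescence.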
Giardia killer – Giardia lamblia killing; Giardia lamblia trophozoite viability; activity change, % at 7.66 µM, hits read low; actives 0.15% (n = 340,000); in the data active = activity change below about -80%; inconclusive = between about -30% and that limit;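 also: parasites exposed to compound for two days anaerobically before the ATP read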
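Trophozoites 100 cells/well + cpd; 48 hrs, 37 deg C, anaerobic. ATPLite 1-Step added, 15-30 min RT, luminescence read (ATP-based viability).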
IL-1B inflam inh – inflammasome signaling inhibition, IL-1 beta readout | AID 743279 | THP-1 LPS/ATP IL-1B secretion, AlphaLISA, 16 h; stronger effect = lower value | actives 4.7% (n = 360,000) | activity change, % at 57.5 µM; in the data active = activity change below about -50%; inconclusive = mostly about -30% to -49%
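THP-1 cells pretreated 1 hr with compounds (up to 57.5 uM final), then stimulated with LPS (250 ng/mL final) plus ATP (1.25 mM final); secreted IL-1B measured by AlphaLISA after 16 hr, decreased signal indicating inhibition.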
An asterisk follows results filed as active; ? = inconclusive; nt = not tested or not shown; [ ] = remark or other dose. Unless noted, calls follow the shape of the dose curve; as a rule, active = well fitted curve in the direction sought with a large enough effect; inconclusive = small, poorly fitted or top-dose-only effect, or another doubt; inactive = no such curve, though single readings can be large; an effect the other way counts as inactive or inconclusive. % is scaled to controls: 0 for no effect and ±100 for the full control effect.

SMILES	TDP1 cell noCPT	TDP1 block	ELG1 repair inh	DT40 TDP1 CPT	Giardia killer	IL-1B inflam inh
CCOc1ccc(CC(=O)NC2CC(=O)N(c3cccc(F)c3)C2)cc1 (configuration not stated)	7%	3%	nt	5%	nt	nt
CCCn1c(C)nc2c(NC3CCCCC3)nc(C)nc21	nt	7%	nt	nt	nt	nt
COc1ccccc1N1CCN(c2nc(CNC(=O)C3CCOC(C)(C)C3)nc3ccccc23)CC1 (configuration not stated)	16µM*	nt	nt	?	nt	nt
O=C(Nc1cccc(Cl)c1)N1CCOCC1	26%	nt	?	-9%	13	-29
CC1=NN(c2ccccc2)C(=O)/C1=C/C=C/c1ccc(N(C)C)cc1	23µM*	12%	0%	23µM*	-28	-3
Cc1cccc(-n2cnc3cc(C(=O)NCc4ccccc4Cl)ccc32)c1	?	13%	nt	16µM*	nt	nt
O=C(CSc1nnc2c(Cl)cc(C(F)(F)F)cn12)N(Cc1ccccc1)Cc1ccccc1	21µM*	-1%	-4%	-74%	-16	-29
N#Cc1nc(Nc2cccc3ccccc23)nc(NC2CCCC2)n1	nt	2%	nt	nt	nt	nt
O=S(Cc1ccc(Br)cc1)Cc1nnc(SCc2ccc(Cl)cc2)n1-c1ccccc1 (configuration not stated)	18µM*	2%	?	16µM*	2	-68*
O=C(CCCn1c(=S)[nH]c2ccc(Br)cc2c1=O)N1CCN(c2ccccn2)CC1	?	4%	18µM*	?	9	-7
O=C(NC1CCCCC1)C(c1ccccc1)n1c(=O)c(-c2cc3ccccc3[nH]2)nc2ccccc21 (configuration not stated)	?	nt	nt	?	nt	-69*
CCCCCCC(=O)Nc1nc(C)c(-c2csc(Nc3ccccc3OC)n2)s1	21µM*	9%	?	?	7	-1
COc1ccccc1CCNC(=O)Cc1c(C)c2cc3c(C(C)(C)C)coc3c(C)c2oc1=O	21µM*	0%	nt	26µM*	nt	nt
COc1ccc2c(c1)sc(N)[n+]2Cc1cc(C)cc2cccnc12	2.6µM*	3%	?	4.6µM*	16	-52*
CCOC(=O)C1=C(CSc2nc(-c3ccncc3)ccc2C#N)OC(N)=C(C#N)C1c1cccnc1 (configuration not stated)	?	8%	?	-17%	7	?
c1ccc2c(c1)OCC(CNc1ncnc3sccc13)O2 (configuration not stated)	0.65µM*	2%	?	1.2µM*	-11	-12
CCOC(=O)c1ccc(N2C(=O)c3[nH]nc(-c4ccc(C)cc4)c3C2c2ccc(O)cc2)cc1 (configuration not stated)	?	2%	nt	?	nt	nt
COc1ccc(C(=O)Nc2ccc3nc4c(c(Nc5ccc(OC)c(OC)c5)c3c2)CCCC4)c(OC)c1	2.9µM*	9%	nt	3.3µM*	nt	nt
COc1ccc(NC(=O)c2cc(C3CCCCN3S(=O)(=O)c3ccc(C#N)cc3)on2)c(C)c1 (configuration not stated)	?	nt	nt	?	nt	-8
Cc1cc(C(=O)Nc2cccc(F)c2)c2c(C)nn(-c3cccc(Cl)c3C)c2n1	?	-2%	nt	?	nt	nt
Cc1nc2nc(SCC(=O)NCCCN3CCCCC3)nn2c(C)c1Cc1ccccc1	3%	9%	0%	1%	18	-13
CC(C)c1ccc(C(=O)N2CCCCC2c2cc(C(=O)Nc3ccncc3)no2)cc1 (configuration not stated)	16µM*	nt	nt	16µM*	nt	48
CN(C(=O)c1ccoc1)c1ccccc1I	nt	3%	nt	nt	29	nt
COc1ccc2[nH]c3c(c2c1)CCN1C(=O)C(CC(=O)NCCc2ccccn2)C[C@H](C(=O)N2CCCCC2)[C@@]31C (some centres not stated)	-19%	1%[56.1 µM]	?	-20%	14	-26
O=C(NCC1CCCO1)c1ccccc1NS(=O)(=O)c1cc([N+](=O)[O-])ccc1Cl (configuration not stated)	?	5%	?	15µM*	12	32
SMILES	TDP1 cell noCPT	TDP1 block	ELG1 repair inh	DT40 TDP1 CPT	Giardia killer	IL-1B inflam inh
CCCCC(CC)CNC(=O)CCCn1c(=O)[nH]c2ccsc2c1=O (configuration not stated)	?	6%	nt	15µM*	nt	nt
CCc1nc2ccc(C(=O)NCCOc3ccc(OC)cc3)cn2c1N(C)CCCc1ccccc1	?	nt	nt	?	nt	0
CS/C(=N\S(=O)(=O)c1ccc(Cl)cc1)c1ccccc1	-23%	-3%	0%	-12%	-10	10
Cc1cc(C)cc(NC(=O)C(OC(=O)c2cc[n+]([O-])cc2)c2ccccc2)c1 (configuration not stated)	10%	0%	28%	?	-10	-9
Cc1ccc(S(=O)(=O)c2cc3c(=O)n4ccccc4nc3n(Cc3ccco3)c2=N)cc1C	?	1%	-1%	?	3	-24
Fc1cccc(-c2cncc(N3CCN(CCN4CCCC4)CC3)n2)c1	?	nt	nt	?	nt	-9
